Test results published in the supplement of paper PMC11417369.
± gives the standard deviation of the averaged measurements. Over roughly 25,000 sequences, “ln(normalized median fluorescence intensity)” has its median near 8.6; the highest 2% begin near 10. For the sample, the highest values were picked, then their nearest neighbours and some sequences at random.

test system: PfAP2-EXP AP2 domain (GST-tagged); test: gcPBM binding intensity (ln(normalized median fluorescence intensity)); higher = stronger DNA binding
Procedure, shortened: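 The highest Masliner-normalised natural-log median intensity across replicate spots of either probe orientation is reported as binding intensity. GST-tagged P. falciparum DNA-binding domains expressed in E. coli were applied for 1 h to an Agilent 4 × 180k array of primer-extended double-stranded 36-bp intergenic genomic probes plus negative controls, and bound protein was detected with Alexa488 anti-GST antibody and scanned at 488 nm.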

Row | Sequence | gcPBM binding intensity (ln)
1 | AAAATAATAAATAAATGTACATATATATATATATAT [XGTACX_site3078] | 10.2 ± 0.47
2 | ATATAGAATGTTTACACACGCAATAAATATATATAT [CACACA_site217] | 9.27 ± 0.13
3 | ATACAACATATATATACACACATATAATAATAATAA [CACACA_site3367] | 8.62 ± 0.42
4 | GCTTAGTTATATAACTGTACTATTTTTATTTATATG [XGTACX_site884] | 9.16 ± 0.83
5 | TAATATACATATATATGTACATATATATATATATAT [XGTACX_site2684] | 9.93 ± 0.35
6 | AAAAAACACGGACACACACACATATACATACATACA [CACACA_site5470] | 9.07 ± 0.3
7 | AAAAAAAAAAAAAAGAGTACATTTATTTATATATCT [XGTACX_site2381] | 8.23 ± 0.19
8 | TATATATATATAAAGGTGCATATCTTTACGTATGTC [GTGCAC_site9665] | 9.99 ± 0.11
9 | ATATATATATATAATGCACACATTATGAATTATGTA [CACACA_site3384] | 9.98 ± 0.26
10 | AAAAATTATGGACACACACACATATATATATATATT [CACACA_site4717] | 8.53 ± 0.31
11 | TATTTTACTTTAAAAATGGAAAAAAAAAAGAATATT [CACACA_negctrl_site1360] | 8.38 ± 0.47
12 | TTTTTTTTTTTTTAAACATGCAAAATATATAATTTT [TGCATGCA_site633] | 8.46 ± 0.36
13 | ATTCTAATCATATACACACCCATATATATATATATA [CACACA_site1774] | 10.3 ± 0.3
14 | ACCATACATACATACACACACACACGCATATTTATA [CACACA_site7386] | 9.05 ± 0.6
15 | AAATTAAAATATATATGTACATATATATATATATAT [XGTACX_site7844] | 10 ± 0.42
16 | AAAAGGATTTTTTATACACACACTAACTAATGTATA [CACACA_site2356] | 8.23 ± 0.43
17 | GTTTATATTTAATTTTTTTGTTTTTTTGTGTAATTC [XGTACX_negctrl_site194] | 8.53 ± 0.47
18 | TTATAAAAGAAAAAAAAAAAAAAAAAAAAAAAAAAA [CACACA_negctrl_site1006] | 7.89 ± 0.43
19 | AACATAACAAAAAAAAAAAAAAATATATATATATAT [TGCATGCA_negctrl_site370] | 10.2 ± 0.41
20 | TATATATATATATATACACACACACCCACCAAAGCG [CACACA_site7904] | 10.3 ± 0.26
21 | GGTATACGCAAGTATACACACATATATATATATATA [CACACA_site3240] | 10.1 ± 0.47
22 | ATTTATTAATTACCATGTATAAAAAATTATATAATA [CACACA_negctrl_site581] | 8.19 ± 0.51
23 | TTTTTATTTTTAAAGGCACACACATTTTTATTTTTA [CACACA_site8624] | 8.41 ± 0.31

Row | Sequence | gcPBM binding intensity (ln)
24 | TTTGAAATAAGCAAATGTACATTATTATTAAATATA [XGTACX_site6158] | 8.38 ± 0.32
25 | ATTTTTGTTATTACATGTACCCATAATTATTATTAA [XGTACX_site3558] | 9.22 ± 0.44
26 | TACAAATATATATGCACACACATATATGTATATGTG [CACACA_site3075] | 8.65 ± 0.26
27 | TATATATATAAATACACACACATATATATATATATA [CACACA_site4867] | 10.2 ± 0.25
28 | ATAAAATAAAATTGGTGTACTTTTGATAAAATAAAA [XGTACX_site4264] | 8.24 ± 0.28
29 | AAATTTATAAATTAAAGTACATATTTCTTGAATATT [XGTACX_site859] | 8.34 ± 0.48
30 | ATCAAAGATAAATTTACACACATATAAATATAAATA [CACACA_site7409] | 8.44 ± 0.56
31 | TATAAATAAATACATACACACACATACATATATATA [CACACA_site9024] | 8.71 ± 0.38
32 | TTTTAATTTAAAAATTAATTTATATATATATATATA [TGCATGCA_negctrl_site447] | 10.3 ± 1
33 | ATTGTGGATATTCTTACACACAAATTTATATATAAA [CACACA_site2601] | 8.37 ± 0.49
34 | TAATTGATTCTTCACCGTACTCACACATATATATAT [XGTACX_site6530] | 9.61 ± 0.14
35 | TGTGCACGTTCTGTGACACACATTTAAATGTGCTTA [CACACA_site176] | 8.62 ± 0.35
36 | TACTTTCAAAAGATCACACATATATATATATATATA [CACACA_site5630] | 10.39 ± 0.085
37 | CATATACGCAAACACACACACATATATATATATATA [CACACA_site501] | 10.2 ± 0.4
38 | AAAAAAAAAAAAAACACACACATATATATATATATA [CACACA_site1891] | 10.2 ± 0.3
39 | AAATATAAAAAAAAAAGTACTTTGTTACTTTTCTAT [XGTACX_site6034] | 8.04 ± 0.36
40 | AAAAAAAAAATATGTACACACATATAAAATACATAA [CACACA_site6869] | 8.56 ± 0.3
41 | TATAAACCGACGAAAACACACATATGTAAATATATA [CACACA_site491] | 8.94 ± 0.59
42 | TTACTACTATATTATACACACATATATTTATTTATA [CACACA_site7274] | 8.7 ± 0.4
43 | CATTATTATTTTATAACACACACATATATATTATAT [CACACA_site8405] | 8.48 ± 0.34
44 | TTGGATAAAAAATATGTACACACATATAGATATCTA [CACACA_site8862] | 8.48 ± 0.31
45 | TTTTTTTTTTTTTTGGGTACATAATAATAACAAGTG [XGTACX_site1034] | 8.28 ± 0.32
46 | ATTAATTTTAATAAAGGTACACGTAGTTTTTTATTA [XGTACX_site7868] | 8.16 ± 0.34

Row | Sequence | gcPBM binding intensity (ln)
47 | TTATATATTTATAAATGTACATATAATTTTTTTATA [XGTACX_site4696] | 8.3 ± 0.32
48 | ATGATATGGATAAATACACACAATAAAATAATGTCT [CACACA_site6786] | 8.71 ± 0.43
49 | CATAAAAATGGATACACACACATAATATATTTATAT [CACACA_site7669] | 8.61 ± 0.4
50 | AGGTAGTTCTGTATCACACACATATATATATATATA [CACACA_site2214] | 10.3 ± 0.47
51 | AAAAATTAACAAAAGGTGCAAACAAATAGTGGTTTT [GTGCAC_site9998] | 8.865 ± 0.049
52 | GGTATACTCAAGTATACACACATATATATATATATA [CACACA_site5746] | 10.2 ± 0.45
53 | AATAAATATAAATACACACCCATATATATATATATA [CACACA_site5436] | 10.2 ± 0.35
54 | CAAACAATTAAACAAACACACATATACAAGTATATA [CACACA_site8639] | 8.38 ± 0.36
55 | TGTTGTTACAGATATACACACATATATATATTATAT [CACACA_site5342] | 8.55 ± 0.41
56 | AATAAATGGAATGTCACACATATATATATATATATA [CACACA_site4869] | 10.2 ± 0.37
57 | TATATTAAGAAACACACACACATATATATATATATA [CACACA_site1609] | 10.2 ± 0.3
58 | TTATTTAACGTATTCTCACACATATATATATATAAT [CACACA_site5226] | 8.64 ± 0.42
59 | CATATATATTTTATATGTACATATATATTTTATATA [XGTACX_site8665] | 8.45 ± 0.25
60 | AAAAATGGTGTTAACACACACATATATATATATATA [CACACA_site571] | 10.2 ± 0.17
61 | ACAAGAACAGAACGTACACACACATATATATATATA [CACACA_site9143] | 9.97 ± 0.39
62 | AATAATTTTTTAAACACACACACATATATATATATA [CACACA_site95] | 10.1 ± 0.3
63 | ATATAATTAAAATGCTCACACACATAAAAAAAAATT [CACACA_site2148] | 8.43 ± 0.55
64 | ATAAAAAAAAAAAAAAAATATATATATATATATATA [XGTACX_negctrl_site424] | 10.2 ± 0.32
65 | ATATATATATATATGTGTACTTATATATTTAAAAAA [XGTACX_site1761] | 10 ± 0.27
66 | TTTATATGTATTAAGTGTACACATATAATGTATTTT [XGTACX_site16] | 8.71 ± 0.014
67 | GTATGTATATATGTATGTACTTATGTATCATTATTA [XGTACX_site2438] | 8.35 ± 0.26
68 | ATAATAATATTTCTATGTACTTATTTTATGTATTAG [XGTACX_site1747] | 8.51 ± 0.4
69 | AAAAAAAAAAAAAAAAAAAAAAAAAAAATTCTATAT [GTGCAC_negctrl_site468] | 9.28

Row | Sequence | gcPBM binding intensity (ln)
70 | ATTAAATACTTCGATTGTACAATTTTTTTTTTTTTT [XGTACX_site832] | 8.59 ± 0.59
71 | ATATATATATATTTATGTACATATATTTTTTTTTTT [XGTACX_site8558] | 9.73 ± 0.28
72 | AATGTAAAATATAAATGTACATATATATATATATAT [XGTACX_site5071] | 10.2 ± 0.24
73 | AAAAAAAAAATACATACACACACACCCACCCATATA [CACACA_site9187] | 9.14 ± 0.54
74 | AAAAAAAAAAAACATACACACATACATACATATATA [CACACA_site8222] | 8.48 ± 0.4
75 | ATATATATATATGCATGTACATATATTTGTTATATC [XGTACX_site3197] | 9.82 ± 0.45
76 | AAATTATTATGAAATGGAAAATGCATAAATTGTTTT [XGTACX_negctrl_site206] | 8.63 ± 0.48
77 | TTAAAAAAAAAAAAAAGTACATAAGTATATATAATA [XGTACX_site4295] | 8.43 ± 0.45
78 | TTGTTCATCTTTTTTTTTTTTTTTTTTTTTTAAATC [CACACA_negctrl_site191] | 8.18 ± 0.62
79 | TAGCTCGTTCGGAGCACACACATATAAATAAATATA [CACACA_site7002] | 8.38 ± 0.52
80 | TATTGCCCTGGACACACACACATATATATATATATA [CACACA_site5389] | 10.2 ± 0.51
81 | GGACAAGTTTTTTACATAAATAAAAAAAATAAAAAA [XGTACX_negctrl_site125] | 8.44 ± 0.42
82 | TTATATAAATATAAGGTGCTGGGGTTTATTACATAT [GTGCAC_site9909] | 9.03 ± 0.54
83 | ACTTTACGAATTAAGAGTACTTATTTAAGGAACACT [XGTACX_site7919] | 8.52 ± 0.37
84 | TAATATTTATTCTATTGTACATAAAATATATATATA [XGTACX_site7132] | 9.225 ± 0.078
85 | AAATGGAGTTAATATTGTACATATATATATATATAT [XGTACX_site5452] | 10.3 ± 0.18
86 | TTTTAAACAGGACACACACACATATAGATTTATATA [CACACA_site6560] | 8.69 ± 0.4
87 | ATCCATCTTTTAATTTGTACTTATTCTTTTTTCTTT [XGTACX_site5299] | 9 ± 0.67
88 | TAAAAGGATACATATACACACATATATATATATATA [CACACA_site2791] | 10.2 ± 0.42
89 | ATATTAAGAATGTATACATGCATATATATATAGTAC [TGCATGCA_site219] | 9.17 ± 0.42
90 | ATATATATATATATATGTACATATATTTATTTATTG [XGTACX_site6267] | 10.2 ± 0.3
91 | GATCTTTAAATTTATTGTACATAAATGTATATGTTA [XGTACX_site1107] | 8.59 ± 0.45
